# ± gives the standard deviation.
# Tested on: MILI (PIWIL2) piRISC loaded with piRNA #1 (26 nt)
# Experiment: pre-steady-state target cleavage rate (min^-1); guide: piRNA #1 5'p-UGAGGUAGUAGGUUGUAUAGUAUCCA; MIWI and MILI are mouse PIWI proteins and EfPiwi is from a freshwater sponge; tags in brackets are library labels; higher = faster piRNA-guided slicing of the target
# Conditions: auxiliary factor: 500 nM mouse GTSF1
# Method in brief: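 The pre-steady-state cleavage rate was derived from a burst-and-steady-state fit of Cleave-'n-Seq data. For these assays, 1 nM active affinity-purified piRISC loaded with a single synthetic guide was mixed with […] a transcribed, DNA-blocked target RNA library in HEPES–potassium acetate buffer at 33 °C, with or without 500 nM GTSF1 partner protein, for 0–8 or 0–960 min. Sequencing counts of uncleaved targets were normalised to depth and to weakly complementary targets, and k3 was capped at 0.0001 min^-1 after three trials were pooled.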
# 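Further: 1 nM active piRISC with 0.1 nM target library at 33 °C single turnover.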
row,Sequence,pre-steady-state target cleavage rate
1,GGAGACCUAUCUUUACAACCAACUACCUCA,0.0039 ± 0.0033
2,GGAGACCUAUGUAUACAACGUACUACCUGA,0.00357 ± 0.0021
3,GGAGACCUAUGAUAACAACCUACAUGGAGA [g8:g16:cont:t1A],< 0.0001
4,GGAGACCUAACUAUACAACGUACAACCUCA,0.0148 ± 0.005
5,GGAGACCUAUGAAUACAACCUACCUACCUCA,0.0088 ± 0.0035
6,GGAGACCUAUCUAUACAAGCUACUAGCUCA,0.0812 ± 0.018
7,GGAGACCUAACUAUACUUCCUACUACCUCA,0.054 ± 0.011
8,GGAGACCUUACUAUACAACCUACUCACCUCA,0.17 ± 0.018
9,GGAGACCUAACUAUUCAACCUACAACCUCA,0.129 ± 0.021
10,GGAGACCAUACUAUACAACCUACAACCACA,0.0647 ± 0.017
11,GGAGACCUAUCUAAUCAACCUACUACCUCA,0.0267 ± 0.0037
12,GGAGUGGAUACUAUAAACCUACUACCUCA,0.0206 ± 0.0043
13,GGAGACGAUAGUAUACAACGUACUACCUCA,0.0209 ± 0.0035
14,GGAGUGGAUACAAUAGAACCUACUACCUCA,0.163 ± 0.009
15,GGAGACCUAUGAAUACAUCCUACUUCCUCA,0.00892 ± 0.0025
16,GGAGAGGAUUCUAUACAACCUACAACCUCA,0.0904 ± 0.012
17,GGAGUGCAUACUAUACAACCUACUUCCUCA,0.00653 ± 0.0022
18,GGAGACCAUUCUAUACAACCUACUACCUCA,0.136 ± 0.013
19,GGAGACCUAUGUUUAGAACCUACUACCUCA,0.00346 ± 0.0023
20,GGAGACCUAACUAUACAACGUACUACCUGA,0.00576 ± 0.0041

row,Sequence,pre-steady-state target cleavage rate
1,GGAGACCUUACUAUAGCAACCUACUACCUCA,0.127 ± 0.012
2,GGAGACCUUACUAUACAACGUAGUACCUCA,0.015 ± 0.0045
3,GGAGACCUAACUAAACAACCUACUACGUCA,0.0404 ± 0.019
4,GGAGUGGAUACUAUACACCUACUACCUCA,0.0342 ± 0.0053
5,GGAGACCUAUGUAUACAACCUACUACCUGA,0.0463 ± 0.008
6,GGAGAGGAUUCUAUACAACCUACUACCUGA,0.0768 ± 0.011
7,GGAGACCUAUGAUUACAACCUACUAGCUCA,0.00322 ± 0.0026
8,GGAGACGAUAGAAUACAACCUACUACCUCA,0.137 ± 0.013
9,GGAGACCUAUGAAUACAACCUAAUACCUCA,0.00363 ± 0.0026
10,GGAGACCUAUGAUAUGUUCCUACUACCCCA,< 0.0001
11,GGAGACCUUACUAUACAACGUACUAGCUCA,0.0137 ± 0.0043
12,GGAGACCUAUCUAUACAACCUAGAACCUCA,0.00829 ± 0.0026
13,GGAGUGGAUACUAUACAACCUACUACCAUCA,0.0921 ± 0.013
14,GGAGACCUUACUAUACAUCGUACUACCUCA,0.0364 ± 0.0047
15,GGAGACCUAUGUUUACUACCUACUACCUCA,0.00553 ± 0.0021
16,GGAGACCUAUGAAUACAACGUACUAGCUCA,0.0036 ± 0.0035
17,GGAGACCUUACUAAACAACCUACUAGCUCA,0.139 ± 0.018
18,GGAGAGGAUACUAUACUACCUACAACCUCA,0.102 ± 0.0092
19,GGAGACCUAACUAUACAACCUACUAGCUCA,0.0915 ± 0.027
20,GGAGACCUUACUAUAGAACCUACUACCACA,0.0558 ± 0.012

# — the supplement of paper PMC10338343
